Test results reported in PubChem BioAssay (NCI).
Compounds without any hit were thinned out: in the full panel of roughly 83,000, 20% have a hit.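 How to read the values: 0–100, growth inhibition (40 = 60% inhibited); 0, no net growth; -100 to 0, cell death (-40 = 40% of starting cells died; -100 = all dead).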 A number with no mark means an inactive call. Activity calls are given as the source filed them. Rule for the calls: active = growth percent below 10; inactive = the rest.

Each molecule was assayed on CCRF-CEM leukemia (assay: NCI-60 one-dose screen, 48 h (100 = growth as untreated, 0 = no growth, -100 = all killed)). Details: 10 µM.

Structure (SMILES) | growth
COc1nc(OC)nc(-c2cc(C(=O)c3ccc(Br)cc3)n3cc(C)cc(C)c23)n1 | 83.8%
CC(=O)OCC(=O)[C@@]1(O)[C@H](C)C[C@H]2[C@@H]3C=C(C)C4=Cc5c(cnn5-c5ccc(F)cc5)C[C@]4(C)[C@H]3[C@@H](O)C[C@@]21C | 6.74% (active)
Brc1c(-c2ccncc2)nc2n1CCS2 | -8.76% (active)
CCC1(CC)C(OC)NC(Br)=C(C#N)C1(C#N)C(N)=O (centres undefined) | 100%
COc1ccc(CN2C(=O)/C(=C\C(=O)c3ccc(OCCN4CCCC4)cc3)c3ccccc32)cc1 | 2.08% (active)
COc1ccc(/C=C2\SC(=O)N(Cc3cc(=O)oc4ccc(OC)cc34)C2=O)cc1 | 77.2%
c1cc(C2CCCCC2)ccc1OCCCCCCN1CCNCC1 | -51.7% (active)
COc1cc(/C=C/C(=O)/C=C(/C=C/c2ccc(OC(C)=O)c(OC)c2)OB(F)F)ccc1OC(C)=O | 1.09% (active)
Cc1c([C@H](C(Cl)Cl)[C@H](O)[C@H]2C[C@H](C)C(=O)O2)ccc2c1C(=O)[C@H]1[C@H]2C[C@@H](Br)[C@@]23O[C@@H](CO[C@H]2O)CC13C (some centres undefined) | 17.2%
O=C1/C(=N\c2cc(=O)[nH]n2S(=O)(=O)c2ccccc2)Nc2ccccc21 | 98.4%
N=C(N)c1ccc(-c2ccc(-c3ccc(Cl)cc3)s2)s1 | -70.8% (active)
O=Nc1c(-c2c(O)[nH]c3cc(Br)ccc23)[nH]c2ccccc12 | -6.73% (active)
CC(C)(C)C(=O)OCOP(=O)(OCOC(=O)C(C)(C)C)C1CC(O)N(O)C1=O (centres undefined) | 4.09% (active)
CC1(C)CC(=O)C2=C(C1)Oc1nc(N)c(C#N)c(N)c1C2c1ccc(F)cc1 (centres undefined) | 118%
O=C1c2cc([N+](=O)[O-])ccc2-c2cc(Cl)c(NC(=O)C(F)(F)F)cc21 | 96.6%
COc1ccc(CNCCCN2C(=O)c3ccc4c5c(ccc(c35)C2=O)C(=O)N(CCCNCc2ccc(OC)c(OC)c2OC)C4=O)c(OC)c1OC | -34% (active)
O=C(Nc1ccccc1)Nc1ccc(Nc2ncnc3sc4c(c23)CCCC4)cc1 | 92.4%
O=S(=O)(Cc1cccc2c(CS(=O)(=O)c3ccc(Cl)cc3)cccc12)c1ccc(Cl)cc1 | 90.7%

Structure (SMILES) | growth
COc1cc(CNC(=O)CCCC/C=C/C(C)C)ccc1OCc1nnc(Nc2ccccc2F)o1 | 83%
Nc1nc2c(c3ncncc13)C(c1cccc(C(F)(F)F)c1)Cc1ncncc1-2 (centres undefined) | 13.5%
Cn1cnc2nc[nH]c2c1=S | 98.7%
O=C(O)c1ccc(-c2nn(-c3ccc(C(=O)O)cc3)cc2CNc2ccc(Br)cc2)cc1 | 101%
O=C(N/N=C/c1coc2ccccc2c1=O)c1cc2oc(-c3ccccc3)cc2[nH]1 | 103%
CCC(C)C1NC(=O)C(CC(C)C)NC(=O)C(C)NC(=O)C(C(C)C)NC(=O)C(CCCCN)NC(=O)C(CC(C)C)NC(=O)C(C(C)C)NC(=O)[C@H](C)NC(=O)C(C(C)CC)NC(=O)C(CCCN=C(N)N)NC(=O)C(CCCCN)NC(=O)C(CCCN=C(N)N)NC(=O)C(CCCCN)NC(=O)C([C@H](C)CC)NC(=O)C(CCCCN)NC1=O (some centres undefined) | 8.98% (active)
CCC(CCCN1C(=O)c2ccccc2C1=O)Nc1cc(OC)cc2cccnc12 (centres undefined) | 84.5%
O=c1c(N=Nc2nccs2)c(-c2ccccc2)[nH]n1-c1nc(-c2ccccc2)cs1 | 25.5%
Cc1ccc(C(=O)Nc2ccc(CN3CCN(C)CC3)c(C(F)(F)F)c2)cc1C#Cc1cncc2ncccc12 | -56.2% (active)
CCOC(=O)C1C(=O)C(=O)N(C(C)C)C1C(=O)OCC (centres undefined) | 110%
COc1cc2c(cc1OC)C(Cc1cc(OC)c(OC)cc1[N+](=O)[O-])=NCC2 | 88.3%
COc1ccc2c(c1)/C(=C1/S/C(=N/c3nnc(C)s3)NC1=O)C(=O)N2Cc1ccc(Br)cc1 | 21.2%
CCOP1(=O)CC(C)=C(Cl)C(P(=O)(O)O)C1 (centres undefined) | -35.6% (active)
O=C(O)CC1Cc2ccccc2C1C(=O)O (centres undefined) | 85.7%
Nc1cc2c(cc1Br)[nH]c(=O)c1ccccc12 | 47.1%
CCc1ccc(C(=Nc2ccc(N(C)C(=O)CN3CCN(C)CC3)cc2)c2c(O)[nH]c3ccc(C(=O)OC)cc23)cc1 | -15.5% (active)
N#CCCCCCCCCCCC#N | 97.5%
O=C1CSC(c2ccccc2Cl)N1c1nnc(-c2ccncc2)o1 (centres undefined) | 102%

These molecules were tested on MOLT-4 leukemia in the same assay as above. Details: 10 µM unless noted.

Structure (SMILES) | growth
CC(=O)OCC(=O)[C@@]1(O)[C@H](C)C[C@H]2[C@@H]3C=C(C)C4=Cc5c(cnn5-c5ccc(F)cc5)C[C@]4(C)[C@H]3[C@@H](O)C[C@@]21C | 1.22% (active)
Brc1c(-c2ccncc2)nc2n1CCS2 | 87.3%
CC(=O)/C(=C\c1c(-c2ccccc2)[nH]c2ccccc12)S(=O)(=O)c1ccccc1 | -35.5% (active)
CCC1(CC)C(OC)NC(Br)=C(C#N)C1(C#N)C(N)=O (centres undefined) | 88.4%
COc1ccc(/C=C2\SC(=O)N(Cc3cc(=O)oc4ccc(OC)cc34)C2=O)cc1 | 85.1%
c1cc(C2CCCCC2)ccc1OCCCCCCN1CCNCC1 | -48.5% (active)
COc1cc(/C=C/C(=O)/C=C(/C=C/c2ccc(OC(C)=O)c(OC)c2)OB(F)F)ccc1OC(C)=O | 3.59% (active)
Cc1c([C@H](C(Cl)Cl)[C@H](O)[C@H]2C[C@H](C)C(=O)O2)ccc2c1C(=O)[C@H]1[C@H]2C[C@@H](Br)[C@@]23O[C@@H](CO[C@H]2O)CC13C (some centres undefined) | 16.4%
O=C1/C(=N\c2cc(=O)[nH]n2S(=O)(=O)c2ccccc2)Nc2ccccc21 | 102%
COc1cc([C@@H]2c3cc4c(cc3[C@H](O)[C@H]3COC[C@@H]23)OCO4)cc(OC)c1OC | 76.6%
O=Nc1c(-c2c(O)[nH]c3cc(Br)ccc23)[nH]c2ccccc12 | -68.9% (active)
CC(C)(C)C(=O)OCOP(=O)(OCOC(=O)C(C)(C)C)C1CC(O)N(O)C1=O (centres undefined) | 24.5%
CC1(C)CC(=O)C2=C(C1)Oc1nc(N)c(C#N)c(N)c1C2c1ccc(F)cc1 (centres undefined) | 74.4%
O=C1c2cc([N+](=O)[O-])ccc2-c2cc(Cl)c(NC(=O)C(F)(F)F)cc21 | 94%
COc1ccc(CNCCCN2C(=O)c3ccc4c5c(ccc(c35)C2=O)C(=O)N(CCCNCc2ccc(OC)c(OC)c2OC)C4=O)c(OC)c1OC | -43.9% (active)
O=C(Nc1ccccc1)Nc1ccc(Nc2ncnc3sc4c(c23)CCCC4)cc1 | 89.5%
O=S(=O)(Cc1cccc2c(CS(=O)(=O)c3ccc(Cl)cc3)cccc12)c1ccc(Cl)cc1 | 95.5%

Structure (SMILES) | growth
COc1cc(CNC(=O)CCCC/C=C/C(C)C)ccc1OCc1nnc(Nc2ccccc2F)o1 | 82%
Cn1cnc2nc[nH]c2c1=S | 102%
O=C(O)c1ccc(-c2nn(-c3ccc(C(=O)O)cc3)cc2CNc2ccc(Br)cc2)cc1 | 118%
O=C(N/N=C/c1coc2ccccc2c1=O)c1cc2oc(-c3ccccc3)cc2[nH]1 | 55.9%
CCC(C)C1NC(=O)C(CC(C)C)NC(=O)C(C)NC(=O)C(C(C)C)NC(=O)C(CCCCN)NC(=O)C(CC(C)C)NC(=O)C(C(C)C)NC(=O)[C@H](C)NC(=O)C(C(C)CC)NC(=O)C(CCCN=C(N)N)NC(=O)C(CCCCN)NC(=O)C(CCCN=C(N)N)NC(=O)C(CCCCN)NC(=O)C([C@H](C)CC)NC(=O)C(CCCCN)NC1=O (some centres undefined) | -6.28% (active)
O=c1c(N=Nc2nccs2)c(-c2ccccc2)[nH]n1-c1nc(-c2ccccc2)cs1 | 30.3%
Cc1ccc(C(=O)Nc2ccc(CN3CCN(C)CC3)c(C(F)(F)F)c2)cc1C#Cc1cncc2ncccc12 | -58.9% (active)
CCOC(=O)C1C(=O)C(=O)N(C(C)C)C1C(=O)OCC (centres undefined) | 122%
COc1cc2c(cc1OC)C(Cc1cc(OC)c(OC)cc1[N+](=O)[O-])=NCC2 | 92.4%
COc1ccc2c(c1)/C(=C1/S/C(=N/c3nnc(C)s3)NC1=O)C(=O)N2Cc1ccc(Br)cc1 | 20.7%
CCOP1(=O)CC(C)=C(Cl)C(P(=O)(O)O)C1 (centres undefined) | 89.9%
O=C(O)CC1Cc2ccccc2C1C(=O)O (centres undefined) | 82.3%
Nc1cc2c(cc1Br)[nH]c(=O)c1ccccc12 | 20.9%
CCc1ccc(C(=Nc2ccc(N(C)C(=O)CN3CCN(C)CC3)cc2)c2c(O)[nH]c3ccc(C(=O)OC)cc23)cc1 | -37.6% (active)
N#CCCCCCCCCCCC#N | 105%
O=C1CSC(c2ccccc2Cl)N1c1nnc(-c2ccncc2)o1 (centres undefined) | 94.3%
